ChEMBL document CHEMBL1961873, “Compounds: GSK PKIS; Assays: Nanosyn kinase panel” (2012)

Key:
[1] = target: T1, Serine/threonine-protein kinase TBK1 (Homo sapiens) (UniProt Q9UHD2); details: at 1 µM;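 further: values are mean inhibition of TBK1, screened as part of the GSK published kinase inhibitor set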
T1 sequence (whole entry): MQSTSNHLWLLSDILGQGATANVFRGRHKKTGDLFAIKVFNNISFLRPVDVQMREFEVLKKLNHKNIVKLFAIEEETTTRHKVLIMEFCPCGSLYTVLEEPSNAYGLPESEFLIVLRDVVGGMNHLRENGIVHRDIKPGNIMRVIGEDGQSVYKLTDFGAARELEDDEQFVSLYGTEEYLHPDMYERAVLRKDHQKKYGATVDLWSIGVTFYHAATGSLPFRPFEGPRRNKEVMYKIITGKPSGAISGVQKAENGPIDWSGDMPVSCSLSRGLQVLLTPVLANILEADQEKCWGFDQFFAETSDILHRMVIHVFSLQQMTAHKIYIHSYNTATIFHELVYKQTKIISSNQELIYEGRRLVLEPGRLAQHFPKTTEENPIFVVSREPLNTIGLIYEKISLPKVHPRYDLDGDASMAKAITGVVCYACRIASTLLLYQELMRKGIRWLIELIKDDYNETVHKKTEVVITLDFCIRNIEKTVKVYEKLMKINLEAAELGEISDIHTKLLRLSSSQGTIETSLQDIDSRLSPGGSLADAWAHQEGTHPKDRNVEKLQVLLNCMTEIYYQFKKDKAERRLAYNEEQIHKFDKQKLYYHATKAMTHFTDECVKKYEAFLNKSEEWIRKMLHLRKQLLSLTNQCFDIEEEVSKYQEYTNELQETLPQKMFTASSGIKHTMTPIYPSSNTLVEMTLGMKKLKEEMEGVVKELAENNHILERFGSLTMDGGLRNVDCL

[2] = target: T2, Testis-specific serine/threonine-protein kinase 1 (Homo sapiens) (UniProt Q9BXA7); details: at 0.1 µM
T2 sequence (whole entry): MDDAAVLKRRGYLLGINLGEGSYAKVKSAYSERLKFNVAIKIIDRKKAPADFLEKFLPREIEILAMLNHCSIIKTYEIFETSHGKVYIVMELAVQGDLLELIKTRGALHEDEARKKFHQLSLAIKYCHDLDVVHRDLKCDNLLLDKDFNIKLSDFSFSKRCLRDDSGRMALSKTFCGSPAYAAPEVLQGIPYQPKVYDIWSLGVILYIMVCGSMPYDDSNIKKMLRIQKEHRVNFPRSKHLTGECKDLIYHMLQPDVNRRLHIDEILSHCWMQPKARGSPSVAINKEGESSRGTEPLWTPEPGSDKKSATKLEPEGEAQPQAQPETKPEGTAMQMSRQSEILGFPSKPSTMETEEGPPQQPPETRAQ

[3] = target: T2, Testis-specific serine/threonine-protein kinase 1 (Homo sapiens); details: at 1 µM
[4] = target: T3, Testis-specific serine/threonine-protein kinase 2 (Homo sapiens) (UniProt Q96PF2); details: at 0.1 µM
T3 sequence (whole entry): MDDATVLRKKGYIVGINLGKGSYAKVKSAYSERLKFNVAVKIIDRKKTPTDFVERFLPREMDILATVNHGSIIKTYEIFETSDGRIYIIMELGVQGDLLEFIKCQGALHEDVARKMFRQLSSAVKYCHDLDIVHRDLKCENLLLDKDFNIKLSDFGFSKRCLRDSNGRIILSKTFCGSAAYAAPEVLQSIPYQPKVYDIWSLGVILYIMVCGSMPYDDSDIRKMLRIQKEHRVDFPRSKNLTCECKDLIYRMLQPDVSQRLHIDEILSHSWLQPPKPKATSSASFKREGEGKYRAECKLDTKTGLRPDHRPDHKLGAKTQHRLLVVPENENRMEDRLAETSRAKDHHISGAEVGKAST

[5] = target: T3, Testis-specific serine/threonine-protein kinase 2 (Homo sapiens); details: at 1 µM
[6] = target: Casein kinase I isoform alpha (Homo sapiens) (UniProt P48729); details: at 0.1 µM
[7] = target: Casein kinase I isoform alpha (Homo sapiens) (UniProt P48729); details: at 1 µM
[8] = target: Casein kinase I isoform gamma-1 (Homo sapiens) (UniProt Q9HCP0); details: at 0.1 µM
[9] = target: Casein kinase I isoform gamma-1 (Homo sapiens) (UniProt Q9HCP0); details: at 1 µM
[10] = target: Casein kinase I isoform gamma-2 (Homo sapiens) (UniProt P78368); details: at 0.1 µM;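 further: values are mean inhibition figures reported as part of the GSK PKIS dataset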
Chain of Casein kinase I isoform gamma-2 (Homo sapiens) (P78368 whole entry, looked up, canonical isoform): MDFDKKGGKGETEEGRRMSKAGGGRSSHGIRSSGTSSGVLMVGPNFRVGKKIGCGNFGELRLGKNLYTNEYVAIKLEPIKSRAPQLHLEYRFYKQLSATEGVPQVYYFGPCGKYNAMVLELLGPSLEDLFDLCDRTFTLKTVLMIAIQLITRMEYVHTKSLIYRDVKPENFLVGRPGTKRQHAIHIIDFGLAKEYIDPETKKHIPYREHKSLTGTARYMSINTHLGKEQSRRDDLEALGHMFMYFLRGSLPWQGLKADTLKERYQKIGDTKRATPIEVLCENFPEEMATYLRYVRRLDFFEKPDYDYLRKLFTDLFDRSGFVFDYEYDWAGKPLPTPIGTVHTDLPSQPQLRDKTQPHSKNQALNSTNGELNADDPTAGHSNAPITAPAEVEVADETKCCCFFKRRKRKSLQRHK

Chain of Casein kinase I isoform gamma-1 (Homo sapiens) (Q9HCP0 whole entry, looked up, canonical isoform): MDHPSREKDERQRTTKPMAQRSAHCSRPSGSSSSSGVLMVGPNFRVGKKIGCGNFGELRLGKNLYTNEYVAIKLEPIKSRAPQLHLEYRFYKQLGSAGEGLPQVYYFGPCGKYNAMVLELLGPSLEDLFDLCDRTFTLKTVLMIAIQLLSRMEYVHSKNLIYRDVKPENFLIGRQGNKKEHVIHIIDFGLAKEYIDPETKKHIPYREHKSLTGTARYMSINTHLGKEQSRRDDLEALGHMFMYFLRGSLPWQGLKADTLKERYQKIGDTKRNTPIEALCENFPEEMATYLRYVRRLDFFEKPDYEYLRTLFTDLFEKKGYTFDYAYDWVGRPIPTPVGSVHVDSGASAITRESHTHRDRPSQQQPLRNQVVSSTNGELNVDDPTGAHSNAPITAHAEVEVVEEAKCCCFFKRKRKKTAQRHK
Chain of Casein kinase I isoform alpha (Homo sapiens) (P48729 2-337 limits assumed): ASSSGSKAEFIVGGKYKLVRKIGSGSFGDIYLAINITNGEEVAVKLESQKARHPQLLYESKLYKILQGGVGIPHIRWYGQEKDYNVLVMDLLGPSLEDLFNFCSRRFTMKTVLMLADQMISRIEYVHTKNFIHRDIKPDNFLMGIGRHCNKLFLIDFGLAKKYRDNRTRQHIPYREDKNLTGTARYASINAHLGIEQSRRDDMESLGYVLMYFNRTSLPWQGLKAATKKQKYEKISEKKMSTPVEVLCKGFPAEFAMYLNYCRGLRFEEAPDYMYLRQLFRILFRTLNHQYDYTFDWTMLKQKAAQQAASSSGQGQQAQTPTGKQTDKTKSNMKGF

SMILES	inhibition [1] [%]	inhibition [2] [%]	inhibition [3] [%]	inhibition [4] [%]	inhibition [5] [%]	inhibition [6] [%]	inhibition [7] [%]	inhibition [8] [%]	inhibition [9] [%]	inhibition [10] [%]
FC(F)(F)c1ccc(-c2nn3ncccc3c2-c2ccnc(Nc3ccc4c(c3)OCCO4)n2)cc1	4.67	1.27	4.75	2.11	5.84	9.84	4.54	-0.1	0.59	0.52
COc1cccc(-n2ncc3c(N/N=C/c4ccc(C)cc4)ncnc32)c1	5.4	5.91	15.2	2.36	3.89	3	8.69	6.44	11.2	6.88
CN(C)C(=O)O[C@@H]1CN[C@@H](C#Cc2cc3ncnc(Nc4ccc(OCc5cccc(F)c5)c(Cl)c4)c3s2)C1	2.9	-0.67	-0.36	-0.92	-1.41	9.15	6.58	2	6.01	1.45
NS(=O)(=O)c1ccc(-c2cc3ccncc3cc2OCc2ccccc2)cc1	2.74	3.43	3.97	2.95	2.52	4.76	3.35	2.57	3.44	1.61
C[C@@H](Oc1cc(-n2cnc3ccc(OCC4CCN(C)CC4)cc32)sc1C(N)=O)c1ccccc1C(F)(F)F	-1.33	1.47	22.4	-1.17	-0.35	-4.16	-1.43	-1.72	-1.25	-1.74
NS(=O)(=O)c1cccc(Nc2cc(-c3ccc(F)cc3)n[nH]2)c1	15.2	4.49	6.59	3.05	2.38	-3.61	3.36	2.11	3.54	1.72
CN1CCN(C(=O)c2ccc(NC(=O)Nc3ccc(N(C)c4ccnc(Nc5ccc(CS(C)(=O)=O)cc5)n4)cc3)cc2)CC1	12.6	0.02	1.8	0.71	0.35	0.51	2.95	1.88	2.79	1.94
Cc1ccc(Nc2ccnc(Nc3cccc(C(N)=O)c3)n2)cc1O	19.6	3.41	5.19	1.39	1.65	1.66	4.05	-1.2	1.43	-1.06
NS(=O)(=O)c1ccc(Nc2cc(-c3cccc(O)c3)n[nH]2)cc1	6.87	3.95	3.25	1.95	1.79	3.67	5.95	5.15	6.27	3.99
COc1cc(Nc2nccc(-c3cnn4ncccc34)n2)cc(OC)c1	33.2	3.46	16.9	0.24	0.16	11.9	45.4	2.54	19.9	3.83
Nc1ccc(C#Cc2cncnc2Nc2ccc(OCc3cccc(F)c3)c(Cl)c2)cc1	3.55	2.73	2.62	1.11	0.95	3.47	2.49	2.52	2.66	1.58
c1ccc(Nc2ncc(-c3ccccc3)o2)cc1	5.74	5.73	6.03	2.44	3.66	4.02	7.73	3.94	5.22	3.32
Cc1ccc(NC(=O)CC2CC2)cc1-c1ccc(C(=O)NCC2CC2)cc1	5.71	3.65	2.94	2.59	1.29	7.12	3.9	1.42	2.32	2.95
COc1cc2ncnc(Nc3ccc(C)c(O)c3)c2cc1OC	5.95	3.91	3.21	1.77	2.03	4.56	5.91	4.01	4.87	4.2
OCc1ccc(-c2nc(-c3ccccn3)c(-c3ccc4c(c3)OCO4)[nH]2)cc1	4.95	3.19	1.78	0.7	-1.56	9.48	43.3	4.27	5.16	3.01
c1ccc(Cc2nc3ccc(Nc4ncnc5ccccc45)cc3[nH]2)cc1	5.54	0.97	2.75	-0.59	4.11	8.25	7.49	2.6	6.23	2.94
Cc1cc(O)cc(C)c1/C=C/c1cncc(C(=O)N(C)C)c1	4.11	4.05	0.84	2.08	0.19	1.94	3.01	1.26	1.95	1.03

SMILES	inhibition [1] [%]	inhibition [2] [%]	inhibition [3] [%]	inhibition [4] [%]	inhibition [5] [%]	inhibition [6] [%]	inhibition [7] [%]	inhibition [8] [%]	inhibition [9] [%]	inhibition [10] [%]
COc1cccc(-n2ncc3c(N/N=C/c4ccc(S(C)(=O)=O)cc4)ncnc32)c1	7.99	1.1	-0.61	0.93	0.31	2.28	5.91	-2.52	-0.99	-2.87
N#Cc1c(NC(=O)c2ccccc2F)sc2c1CCCC2	-0.25	0.47	0.66	0.05	0.04	-1.71	-1.69	-1.23	-0.65	-1.34
COc1ccc(-c2nn3ncccc3c2-c2ccnc(Nc3cccc(C(F)(F)F)c3)n2)cc1	1.7	0.61	1.94	1.17	0.38	0.44	2.43	2.67	2.71	2.72
Cc1ccc(C(=O)NC2CC2)cc1-c1ccc2[nH]ncc2c1	-1.07	-1.33	-2.04	-2.24	-1.65	-6.12	-2.96	-3.43	-2.76	-2.87
Cc1cc(Cl)cc2c1NC(=O)C2=NNc1ccc(S(N)(=O)=O)cc1	1.59	4.21	4.86	2.71	5.17	1.05	0.59	1.63	1.59	1.66
COC(=O)c1ccc2c(c1)C(=Cc1cc(Br)c(O)c(Br)c1)C(=O)N2	6.58	3.53	5.53	-0.06	1.17	1.76	6.74	3.99	6.68	4.6
Cc1nc(-c2ccccc2)n2nc(NCCCN3CCOCC3)ncc12	6.52	0.26	3.44	0.32	0.77	1.74	8.04	2.06	2.66	2.09
N#Cc1cccc(Nc2nccc(-c3cnn4ncccc34)n2)c1	22.1	6.69	10.6	2.43	2.95	28.9	69.8	5.75	28.2	6.38
[O-][S+]1CCN(Cc2ccc(-c3ccc4ncnc(Nc5ccc(OCc6ccccc6)c(Cl)c5)c4c3)o2)CC1	2.35	2.58	2.95	1.24	1.08	1.88	2.94	1.25	2.34	0.8
CCS(=O)(=O)c1ccc(OC)c(Nc2nccc(N(C)c3ccc4c(C)n[nH]c4c3)n2)c1	4.2	4.59	5.05	1.98	1.88	2.29	1.04	4.4	4.99	3.88
Cc1ccc2c(c1)/C(=N/Nc1ccc(S(N)(=O)=O)cc1)C(=O)N2	6.6	-0.94	0.43	-0.24	-1.16	0.07	-0.4	0.78	1.26	0.31
Cc1ccc2c(-c3ccnc(Nc4ccc5c(c4)OCCO5)n3)c(-c3ccc(C(F)(F)F)cc3)nn2n1	4.69	1.7	2.26	0.67	0.47	0.54	-3.1	1.24	1.97	0.1
C[C@@H](Oc1cc(-n2cnc3ccc(OC[C@@H](O)CO)cc32)sc1C(N)=O)c1ccccc1Cl	-0.29	0.57	1.14	-0.99	0.82	2.6	3.43	-1.5	2.39	-1.3
Nc1nccc(-c2c(-c3ccc(F)cc3)nn3cc(C(F)(F)F)ccc23)n1	-0.2	0.37	1.13	0.32	-0.24	0.88	10.8	0.74	2.65	0.3
CCn1c(-c2nonc2N)nc2ccc(F)cc21	4.44	5.02	7.33	2.94	4.64	3.7	4.99	4.91	5.86	5.17
CN(C)c1cc2c(Nc3ccc4c(cnn4Cc4ccccc4)c3)ncnc2cn1	3.14	3.54	-2.44	1.31	-1.33	0.64	4.63	2.47	3.24	2.05
CCCN1CCCC(c2ccc(Nc3nc(Nc4cc(F)ccc4C(N)=O)c4cc[nH]c4n3)c(OC)c2)C1 (stereo not given)	11.5	81	92.6	62.5	86	44.3	78.5	36.1	78	29.6
